Records with an inconclusive call do not appear. Calls of active or inactive are those of the source. Unless noted, the rule behind the calls is not given here.
Experiments:
[1] = S. cerevisiae growth inhibition in permissive medium (OD615), pilot counter-assay for S. cerevisiae lifespan shortening project, permissive growth control (AID 705;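 active = growth inhibition above 25% in both replicates, a cutoff set 3 SD above the mean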); details: OD615, 24 h, at 10 µM, stronger effect = higher value
[2] = S. cerevisiae growth inhibition in restrictive medium, OD615, pilot screen, restrictive growth control, yeast lifespan reduction project (AID 706;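 active = growth inhibition above a set limit, 3 SD over mean compound inhibition, in both replicates, cut at about 43% in these data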;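 note: modified DeaD lifespan yeast strain shifted to restrictive glucose medium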); details: OD615, 48 h, at 10 µM, stronger effect = higher value
[3] = doxorubicin toxicity protection in MRP-1 cells – H69AR cells, CellTiter-Glo, duplicate, MRP-1 activator project, pilot screen (AID 807;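 active = viability increase at or above a cutoff of the median across tested compounds plus 3 SD, cut at about 8.5% in these data, passing the limit was not always enough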;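 note: compound pretreatment 18-22 h then 72 h combined with doxorubicin; 0% = doxorubicin alone and 100% = vehicle without doxorubicin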); details: H69AR viability with doxorubicin, CellTiter-Glo luminescence; at 10 µM; stronger effect = higher value
[4] = viability of HCT116 without oncogenic beta-catenin – human colon tumor cells, pilot screen (AID 823;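 active = cell viability at or below a set limit in both duplicate runs, the limit being the all-compound median minus 4 SD, cut at about 23% in these data, passing the limit was not always enough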;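 note: 0% = wells killed by 20 µM Hyamine and 100% = untreated DMSO cell wells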); details: HCT116 beta-catenin knockout viability, CellTiter-Glo, 60 h; at 10 µM; stronger effect = lower value
[5] = RAM pathway blockade in budding yeast – dse1pr::URA3 reporter, 5-FOA selection, pilot screen (AID 869;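 active = inhibition over a set limit, the all-compound mean plus 3 SD, in both replicate runs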;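 note: 0% = DMSO wells with no growth and 100% = 10 µM 1-NA-PP1 with full growth; RAM network block rescues cells from 5-FOA so hits raise OD615 growth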); details: S. cerevisiae dse1pr::URA3 5-FOA growth, OD615, 2 d, at 10 µM, stronger effect = higher value
[6] = molecular target: Pantothenate synthetase (Mycobacterium tuberculosis (strain ATCC 25618 / H37Rv)) (UniProt P9WIL5); assay: Coupled enzyme confirmation of inhibitors against recombinant Mtb PanC (AID 375); details: coupled enzyme assay; at 10 µM, stronger effect = higher value;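 note: 0% = full reaction with vehicle and 100% = no enzyme background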
[7] = HUVEC growth inhibition – cell-based, human, primary screen (AID 575;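 active = viability at or below 30% in both replicate assays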;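 note: 100% = median of untreated cell wells with 0.1% DMSO on each plate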); details: HUVEC proliferation, CellTiter-Glo luminescence, 72 h; at 10 µM; stronger effect = lower value
[8] = H69AR cell proliferation blockers – human, duplicate replicates, primary screen (AID 580;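 active = viability at or under a set limit in both replicates, limit being median viability minus 3 SD, cut at about 48% in these data, passing the limit was not always enough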;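 note: 100% = mean luminescence of untreated wells and 0% = no signal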); details: H69AR lung tumor cells viability, ATP luminescence, 72 h; at 10 µM; stronger effect = lower value
[9] = MRP1 drug-resistance reversers in H69AR cells – cell-based, doxorubicin co-treatment, pilot screen (AID 601;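 active = viability loss from added drug above about 55%, and viability with drug at most 40%, in both replicates, limit read from the data, passing the limit was not always enough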); details: CellTiter-Glo, 72 h, at 10 µM; for differential viability (reversal): stronger effect = higher value
[10] = yeast transport mutant growth inhibition pilot in 384-well plates, post-Golgi transport modulator project (AID 636; in the data active = inhibition above about 31%); details: absorbance 615 nm, about 18 h, stronger effect = higher value
[11] = growth suppression of yeast trafficking mutant, preliminary HTS, modulators of trafficking downstream of Golgi apparatus project, 1536-format plate, OD 615 nm (AID 637; in the data active = inhibition above about 30%); details: yeast transport mutant growth, absorbance 615 nm, 18 h; stronger effect = higher value
[12] = reduced viability of SK-BR-3 breast cancer cells – cell-based, 24 h, human, pilot screen (AID 572;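 active = viability at or below 10% of carrier control in both of two separate runs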;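 note: compound exposure lasted between 18 and 24 h rather than exactly 24 h; 100% = carrier-treated control wells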); details: SK-BR-3 viability, CellTiter-Glo luminescence, at 10 µM, stronger effect = lower value
[13] = H69AR cells + 2 uM doxorubicin, measured here: viability with 2 uM doxorubicin, stronger effect = lower value
[14] = H69AR cells, compound alone cytotoxicity

Sequence of Pantothenate synthetase (Mycobacterium tuberculosis (strain ATCC 25618 / H37Rv)) (P9WIL5 whole entry, looked up): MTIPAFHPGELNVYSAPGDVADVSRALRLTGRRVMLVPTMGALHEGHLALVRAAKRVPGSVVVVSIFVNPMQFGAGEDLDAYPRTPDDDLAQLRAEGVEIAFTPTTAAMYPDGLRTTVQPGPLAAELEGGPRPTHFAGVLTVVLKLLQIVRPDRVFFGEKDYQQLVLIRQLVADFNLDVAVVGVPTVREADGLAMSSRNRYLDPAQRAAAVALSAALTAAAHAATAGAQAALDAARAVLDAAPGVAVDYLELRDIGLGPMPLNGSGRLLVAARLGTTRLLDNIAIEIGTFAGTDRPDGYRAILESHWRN

| SMILES | growth inhibition [1] | growth inhibition [2] | viability increase [3] | viability [4] | inhibition [5] | inhibition [6] | viability [7] | viability [8] | differential viability (reversal) ([9]; H69AR cells + 2 uM doxorubicin) | viability [9, 13] | viability [9, 14] | inhibition [10] | inhibition [11] | viability [12] |
| --- | --- | --- | --- | --- | --- | --- | --- | --- | --- | --- | --- | --- | --- | --- |
| CCOC(=O)C(C)Oc1cc(C)cc2oc(=O)c3c(c12)CCCC3 (stereo unspecified) | -9.51% (inactive) | -2.87% (inactive) | -4.65% (inactive) | 70.3% (inactive) | 1.43% (inactive) |  |  |  |  |  |  |  |  |  |
| Cc1cccc(-n2c(O)c(C=NCCCN3CCOCC3)c(=O)[nH]c2=O)c1C |  |  |  |  |  | 2% (inactive) | 100% (inactive) | 105% (inactive) | 14.8% (inactive) | 90.7% | 105% | 0.8% (inactive) | -2.7% (inactive) |  |
| O=c1[nH]c(=O)n(Cc2ccc(F)cc2)c(O)c1C=NCCCN1CCOCC1 |  |  |  |  |  | 0% (inactive) | 96% (inactive) | 95.5% (inactive) | 3.54% (inactive) | 91.9% | 95.5% | -1.6% (inactive) | -2.22% (inactive) |  |
| c1ccc(Cn2ccnc2)cc1 |  |  |  |  |  | 0% (inactive) | 84.4% (inactive) | 93.5% (inactive) | -0.24% (inactive) | 93.7% | 93.5% | 0.78% (inactive) | 22% (inactive) | 127% (inactive) |
| Cc1ccccc1-n1c(O)c(C=NCCN2CCOCC2)c(=O)[nH]c1=O |  |  |  |  |  | 2% (inactive) | 97.6% (inactive) | 92.4% (inactive) | -3.12% (inactive) | 95.5% | 92.4% | -5.87% (inactive) | -8.41% (inactive) |  |
| Cc1ccc(Cn2c(C)c3cnn(CC(=O)N4CCC5(CC4)OCCO5)c(=O)c3c2C)cc1 |  |  |  |  |  | 0% (inactive) | 98% (inactive) |  | -46.2% (inactive) | 100% | 53.8% | -0.81% (inactive) | -1.09% (inactive) | 97% (inactive) |
| C[C@H]1CCCC(=O)CCCCCc2cc(O)cc(O)c2C(=O)O1 |  |  |  |  |  | 2% (inactive) |  | 87.3% (inactive) | -23% (inactive) | 110% | 87.3% | 0.26% (inactive) | -1.83% (inactive) | 107% (inactive) |
| Cc1c2ccncc2c(C)c2c1[nH]c1ccccc12 |  |  |  |  |  | 0% (inactive) | 1.5% (active) |  | 0.18% (inactive) | 0.98% | 1.16% | 1.56% (inactive) | 3.33% (inactive) |  |
| CCCCN1C(=O)NC(=O)C2(Cc3c(nc4c(C)cccn4c3=O)N3CCc4ccccc4C32)C1=O (stereo unspecified) |  |  |  |  |  | 3% (inactive) |  |  | -19.7% (inactive) | 75.6% | 55.8% | 3.56% (inactive) | 10.5% (inactive) | 111% (inactive) |
| N=C(N)c1c(O)n(C2CCCCC2)c(=O)n(C2CCCCC2)c1=O |  |  |  |  |  | 0% (inactive) | 2.35% (active) | 2.02% (active) | 0.155% (inactive) | 1.86% | 2.02% | -9.32% (inactive) | 7.14% (inactive) |  |
| CCC(C)NC(=O)c1c(N)n(CC2CCCO2)c2nc3ccccc3nc12 (stereo unspecified) |  |  |  |  |  | 0% (inactive) | 53.4% (inactive) |  | -8.02% (inactive) | 61.5% | 53.4% | -0.4% (inactive) | 4.92% (inactive) | 93% (inactive) |
| O=C(Cn1cc(C(=O)c2ccccc2)c2ccccc21)NCc1ccco1 |  |  |  |  |  | 2% (inactive) | 47.3% (inactive) | 22.6% (active) | -47.2% (inactive) | 69.8% | 22.6% | 2.47% (inactive) | 6.51% (inactive) |  |
| CN1C(=O)CN=C(c2ccc(Cl)cc2)c2cc(Cl)ccc21 |  |  |  |  |  | 0% (inactive) | 61.8% (inactive) | 84.8% (inactive) | 0.31% (inactive) | 84.5% | 84.8% | 0.39% (inactive) | 4.17% (inactive) | 84% (inactive) |
| Cc1ccc2c(c1)[C@@H]1CN(C)CC[C@@H]1N2C(=O)Nc1cccc(C(F)(F)F)c1 |  |  |  |  |  | 9% (inactive) |  | 69.9% (inactive) | -8.21% (inactive) | 78.1% | 69.9% | 1.45% (inactive) | 1.15% (inactive) |  |
| C[C@H]1CCC/C=C/C2C[C@H](O)CC2[C@H](O)/C=C/C(=O)O1 (stereo partly specified) |  |  |  |  |  | 0% (inactive) | 7.17% (active) |  | 0.59% (inactive) | 1.34% | 1.93% | -2.08% (inactive) | 0% (inactive) | 120% (inactive) |

Source: PubChem BioAssay
